# Results published in PubChem BioAssay (NCI).
# About 83,000 compounds went through this panel and 20% of them were active in at least one assay; those are over-represented in the sample as a whole.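 Testing used 96-well plates and a 48-hour single-concentration exposure. Example: -40 means 40% of the starting cells died.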 Unmarked numbers belong to inactive results. Activity calls are given as the source filed them. The calls were made as follows: active = growth percent below 10; inactive = the rest.
# How the values were obtained:
# Experiment in all cases: NCI-60 one-dose screen, 48 h (100 = growth as untreated, 0 = no growth, -100 = all killed)
# Details in all cases: 10 µM unless noted
# SR leukemia = test system: SR leukemia
# RPMI-8226 leukemia = test system: RPMI-8226 leukemia
# OVCAR-8 ovarian = test system: OVCAR-8 ovarian
# OVCAR-5 ovarian = test system: OVCAR-5 ovarian
# OVCAR-4 ovarian = test system: OVCAR-4 ovarian
# SK-OV-3 ovarian = test system: SK-OV-3 ovarian
# IGROV1 ovarian = test system: IGROV1 ovarian
# OVCAR-3 ovarian = test system: OVCAR-3 ovarian
# NCI/ADR-RES ovarian = test system: NCI/ADR-RES ovarian
# T-47D breast = test system: T-47D breast
# BT-549 breast = test system: BT-549 breast
# MDA-MB-435 melanoma = test system: MDA-MB-435 melanoma
# SW-620 colon = test system: SW-620 colon
# MCF7 breast = test system: MCF7 breast
# HCT-116 colon = test system: HCT-116 colon
# HCC-2998 colon = test system: HCC-2998 colon
# KM12 colon = test system: KM12 colon
# HS 578T breast = test system: HS 578T breast
SMILES,growth (SR leukemia),growth (RPMI-8226 leukemia),growth (OVCAR-8 ovarian),growth (OVCAR-5 ovarian),growth (OVCAR-4 ovarian),growth (SK-OV-3 ovarian),growth (IGROV1 ovarian),growth (OVCAR-3 ovarian),growth (NCI/ADR-RES ovarian),growth (T-47D breast),growth (BT-549 breast),growth (MDA-MB-435 melanoma),growth (SW-620 colon),growth (MCF7 breast),growth (HCT-116 colon),growth (HCC-2998 colon),growth (KM12 colon),growth (HS 578T breast)
O=C(N/N=C/c1cccc(O)c1)c1ccc(C(F)(F)F)nc1Nc1cccc(C(F)(F)F)c1,-38.7% (active),-37.2% (active),18.1%,34.3%,10.5%,24.6%,15%,-12.2% (active),13.6%,5.41% (active),1.67% (active),51.2%,7.06% (active),3.77% (active),-21.4% (active),10.2%,8.65% (active),–
COc1ccc(Oc2ccccc2NC(=O)CNC(=O)c2cccc3ccccc23)cc1,23.7% [5 µM],27.4% [5 µM],17% [5 µM],40.9% [5 µM],67.2% [5 µM],20.4% [5 µM],33% [5 µM],-16.6% [5 µM] (active),15.3% [5 µM],41.6% [5 µM],30.9% [5 µM],1.66% [5 µM] (active),25.6% [5 µM],23.5% [5 µM],10.9% [5 µM],33.7% [5 µM],26.5% [5 µM],–
CC(=O)Nc1cc(C(c2ccccc2)c2ccccc2)cc(C(c2ccccc2)c2ccccc2)c1C,14.3%,11.2%,73.8%,75.4%,43.8%,77%,58%,49.8%,51.8%,24.9%,55.5%,63.9%,52%,41.3%,8.02% (active),64.9%,50.5%,–
COc1cc(C2CC(C3C(=O)N(C)C(=O)N(C)C3=O)=NN2C=O)cc(OC)c1OC (centres undefined),105%,99.7%,93.9%,107%,107%,76.4%,110%,107%,99.8%,83.8%,106%,101%,97.7%,97.6%,102%,100%,102%,–
CC1CC=CCC1C1OCC(C)(C)CO1 (centres undefined),96.4%,97.2%,98.6%,104%,108%,110%,101%,109%,108%,75.3%,99.9%,105%,102%,101%,97.5%,113%,–,–
c1ccc2nc(N/N=C3\CCCCC3C3CCCCC3)ccc2c1 (centres undefined),-17.5% (active),-18.8% (active),83.6%,58%,51.1%,88.6%,44.4%,33.2%,57.2%,40.4%,61%,78.8%,44.2%,58.1%,6.79% (active),64.2%,38.4%,–
COc1cc(C(=O)/C=C/c2cccc(Nc3ccnc4cc(Cl)ccc34)c2)cc(OC)c1OC,-18.7% (active),-15.9% (active),-41% (active),-35.8% (active),-39.5% (active),20.3%,-54% (active),-51.4% (active),12.2%,-46.4% (active),-27.9% (active),-16.1% (active),-51.5% (active),-40.3% (active),-62.5% (active),40.1%,-8.69% (active),–
COc1ccc2c(c1)CC[C@@H]1[C@@H]2CC[C@]2(C)[C@@H](O)C(=O)C[C@@H]12,84.2%,103%,101%,95.8%,107%,120%,115%,106%,105%,106%,–,102%,105%,129%,99.7%,–,110%,100%
COc1ccc(NC(=O)c2ccc(-c3ccccc3)cc2)c(C(N)=O)c1,72.2%,96.3%,108%,112%,115%,98.5%,102%,96.6%,98.2%,88.6%,–,98.5%,110%,–,106%,102%,99.2%,104%
CCCCCc1c(C)[nH]c(/C=C2\N=C(c3ccc[nH]3)C=C2Oc2ccccc2)c1C,8.8% [100 µM] (active),-31.5% [100 µM] (active),-90.2% [100 µM] (active),-99.8% [100 µM] (active),-74.7% [100 µM] (active),-54.7% [100 µM] (active),-31.6% [100 µM] (active),-93.4% [100 µM] (active),-77.1% [100 µM] (active),-61.1% [100 µM] (active),–,-34.4% [100 µM] (active),-54% [100 µM] (active),-100% [100 µM] (active),-4.84% [100 µM] (active),-91.6% [100 µM] (active),-81.7% [100 µM] (active),-7.4% [100 µM] (active)
COc1ccc(C(=O)/C=C/c2cccc(Nc3ccnc4cc(Cl)ccc34)c2)cc1,0.362% (active),35.3%,10.2%,39.3%,-46% (active),64%,30.2%,23.9%,21.3%,15.7%,20.6%,28.1%,19%,23.4%,9.57% (active),68.8%,53%,–
CCOC(=O)c1cc2oc(/C=C/c3cc(=O)c4cc(Cl)ccc4o3)cc2[nH]1,87.9%,94.3%,105%,89.3%,89.6%,98.5%,–,72.3%,93.6%,68.4%,53.5%,88.2%,82.5%,40.2%,81.2%,98.1%,62.8%,71.2%
CCOc1cc(CCNS(=O)(=O)c2ccc(C)cc2)c(C(C)=O)cc1OCC,42.6% [100 µM],40% [100 µM],76% [100 µM],101% [100 µM],84.6% [100 µM],96.7% [100 µM],93.9% [100 µM],71.8% [100 µM],66.3% [100 µM],66% [100 µM],73.4% [100 µM],99.4% [100 µM],92.9% [100 µM],–,77.6% [100 µM],95.5% [100 µM],67.2% [100 µM],–
c1ccc(N2c3nc4ccccc4cc3Sc3cc4ccccc4nc32)nc1,77.7%,80.9%,88.8%,81.9%,102%,104%,–,96.7%,82.7%,82.6%,93.2%,115%,90.8%,74%,98.5%,113%,–,83.2%
OCCCc1n(Cc2ccc3ccccc3c2)c2ccccc2[n+]1Cc1ccc2ccccc2c1,-30.9% (active),2.19% (active),15.2%,31%,22.3%,62.2%,-42.2% (active),0.774% (active),90.5%,13.2%,5.33% (active),0.65% (active),19.3%,9.45% (active),–,12.5%,-20.9% (active),–
